Vaccinia pol inh: vaccinia E9 polymerase processive synthesis inhibition; AID 493162; in vitro processive DNA synthesis, absorbance read-out; stronger effect = lower value; normalized absorbance, % (concentration not given with the values); 46,000 compounds, 0.94% hits; in the data active means normalized absorbance mostly below about 85%, no sharp cut-off; inactive means mostly above about 86%
Starred values were filed as active, the others as inactive; ! = not active in a repeat. This excerpt belongs to a sample that is enriched for hits.

SMILES | Vaccinia pol inh
O=C(O)c1ccc2c(c1)N(Cc1ccc(F)cc1)C(=O)/C(=C\c1ccccc1)S2 | 57.2*
CCOc1ccc2nc(NC(=O)C(CC)CC)sc2c1 | 97.8
Cn1c2ccccc2c2c3c(c4c5ccccc5n(CCC#N)c4c21)CNC3=O | 98.0
COc1cccc(C2(c3ccc(O)cc3)CCCC2)c1 | 99.0
COc1cc(C)c(C(C)C)cc1S(=O)(=O)N1CCCC1 | 97.9
COc1ccc(OC)c(C2C(C#N)=C(N)Oc3cc(C)oc(=O)c32)c1 (configuration not stated) | 99.9
NC(=O)Cn1cc(/C=C2/C(=O)NC(=O)N(C3CCCCC3)C2=O)c2ccccc21 | 99.8
COc1ccccc1-c1cc(-c2cccs2)nc(C)c1C#N | 120.8
CCOc1ccccc1C1C(C(=O)OC)=CN(CC23CC4CC(CC(C4)C2)C3)C=C1C(=O)OC | 97.0
CC(Oc1ccc(-c2ccccc2)c(F)c1)c1ccnc(N)n1 (configuration not stated) | 96.2
CC(=O)N[C@@H](Cc1c[nH]c2ccccc12)C(=O)O | 100.2
CCOC(=O)C1=C(NC(=S)Nc2ccccc2)CC2=C1CCCC2 | 100.8
Oc1ccc(Br)cc1C=NCC1CCCO1 (configuration not stated) | 75.0*
CCC(C(=O)NCc1ccco1)n1c(SCc2ccc(F)cc2)nc2cccnc21 (configuration not stated) | 100.4
COC(=O)c1ccc(Nc2cc(C)nc3ccccc23)cc1 | 99.4
CC(=O)OCC1=C(C(=O)O)N2C(=O)[C@@H](NC(=O)CCCC(N)C(=O)O)C2SC1 (some centres not stated) | 87.9
CC(=O)Nc1ccc(NC(=O)CCC(=O)c2ccccc2)cc1 | 99.9
CCCc1nc2c(sc3nc(COC)cc(C)c32)c2nc3ccccc3n12 | 100.2
CNc1nc(N2CCc3ccccc32)ncc1F | 56.5*
c1ccc(CN2CN=C(Nc3nc4ccccc4o3)NC2)cc1 | 103.4
CCOc1ccc2nc(NC(=O)C(C)C)sc2c1 | 115.0
CCN(c1ccccc1)S(=O)(=O)c1ccc2[nH]cc(C(=O)NCCC3=CCCCC3)c(=O)c2c1 | 111.0
S=c1[nH]c(=S)c2cnc(N3CCc4ccccc43)nc2[nH]1 | 98.5
Oc1ccc(Cl)cc1Sc1cc(Cl)ccc1O | 77.2*
N/N=C1\CCCc2c1[nH]c1ccc(C(=O)NN)cc21 | 46.0*
SMILES | Vaccinia pol inh
CN(C)CCN(C(=O)c1ccco1)c1nc2cc3c(cc2s1)OCO3 | 60.6*
CC[C@@]1(O)C[C@H](O[C@H]2C[C@H](N(C)C)[C@H](O)[C@H](C)O2)c2c(cc3c(c2O)C(=O)c2c(O)cccc2C3=O)[C@H]1C(=O)OC | 8.9*
CN1CCN(c2cc(-c3ccncc3)nc3ccccc23)CC1 | 83.0
O=C(/C=C1\Sc2ccccc2NC1=O)NCCCN1CCC(Cc2ccccc2)CC1 | 100.3
COc1ccc(-c2nc(N)n(C(=O)CCc3ccccc3)n2)cc1 | 99.8
NNC(=O)C1CCC(c2ccc(Cl)cc2)CC1 (configuration not stated) | 92.1
Cc1ccc(C)n1C(CC(=O)O)c1ccsc1 (configuration not stated) | 73.2*
C(=N\c1cc(-c2ccccc2)nn1-c1ccccc1)/c1ccccc1 | 100.0
CN(C)/C=C/C(=O)c1ccc2c(c1)CCO2 | 98.2
O=c1oc2ccccc2c(N2CCN(c3ccccc3)CC2)c1CN1CCCC1 | 100.6
N=C1/C(=C\c2coc3ccccc3c2=O)C(=O)N=C2SC=NN12 | 45.6*
Cc1ccc(C2C=C(C34CC5CC(CC(C5)C3)C4)NC(=S)N2)cc1 (configuration not stated) | 100.5
CCCN(CCC)c1ncnc2c1cnn2-c1ccccc1 | 100.4
Cc1ccc(Nc2nc(-c3c(C)nc4ccccn34)cs2)c(C)c1 | 100.3
CN(C)CCNc1nc2ccccc2[nH]1 | 83.7
CC(=O)N(C(C)=O)c1nccc(-c2c(-c3ccccc3)noc2C)n1 | 96.9
Oc1c(Br)cc(Br)cc1C=Nc1ccccc1F | 80.8*
O=C1c2ccccc2C(=Nc2ccccc2)C1c1ccccc1 (configuration not stated) | 100.0
COc1cc2nc(N3CCN(C(=O)c4ccco4)CC3)nc(N)c2cc1OC | 85.0*!
CCOC(=O)c1ccc(CN)cc1 | 98.3
Cc1ccc2c(c1)N(C(=O)Nc1ccccc1)CC(C)O2 (configuration not stated) | 111.1
CC(C)(C)C1=CC(C(C#N)C#N)c2ccccc2O1 (configuration not stated) | 97.9
N[C@@H](CC1CCCCC1)C(=O)O | 99.3
COC(=O)c1sccc1S(=O)(=O)N1CCN(c2ncnc3c(C)csc23)CC1 | 117.6
CCN(CC)C(=O)CSc1nc2c(c(=O)n(C)c(=O)n2C)n1CC | 98.1
SMILES | Vaccinia pol inh
Cc1oc(C)c(C(=O)O)c1CN | 101.0
O=C(Nc1ccccn1)c1cccc(N2C(=O)CCC2=O)c1 | 100.2
COc1ccc(-c2n[nH]c(C(F)(F)F)c2-c2cc3ccccc3o2)c(O)c1 | 63.2*
CC1CCCCN1C(=O)CSc1nnc(-c2ccc(Cl)cc2)o1 (configuration not stated) | 104.6
c1ccc(CCSCc2nc3ccccc3[nH]2)cc1 | 102.8
CSc1ccc(C(N)CCO)cc1 (configuration not stated) | 90.6
Cc1cccc2nc(CSC(=S)NCC3CCCO3)cn12 (configuration not stated) | 110.3
O=C(Oc1nsnc1N1CCCCC1)N(c1ccccc1)c1ccccc1 | 100.0
N#CC1=C(SCc2ccccc2)SC(c2ccc(C(=O)O)cc2)NC1=O (configuration not stated) | 59.8*
COc1ccc2c(c1)CCc1sc(NC(=O)c3cc(OC)c(OC)c(OC)c3)nc1-2 | 99.5
CN(C)c1ccc(C(=C2C=CC(=[N+](C)C)C=C2)c2ccc(N(C)C)cc2)cc1 | 49.3*
COc1ccc2cc3cc(C(=O)NCCC4=CCCCC4)sc3nc2c1 | 102.9
COc1ccc2cc3cc(C(=O)NCCCN4CCCCCC4)oc3nc2c1 | 62.9*
Cc1ccc2oc(=O)cc(CN3CCOCC3)c2c1 | 99.2
O=S(=O)(c1ccc(C2CCCCC2)cc1)N1CCn2c(nc3ccccc32)C1 | 92.3
O=C1Nc2ccccc2/C1=C\c1cn(CC(=O)N2CCCC2)c2ccccc12 | 92.8
COC(=O)CN1C(=O)COc2cc(S(=O)(=O)N3CCCc4ccccc43)ccc21 | 102.7
Cc1ccc(Oc2ncccc2NC(=O)C(=S)NCc2ccccc2)c2c1CCC2 | 98.8
Cc1ccc2nc3ccc(N4CCC(Cc5ccccc5)CC4)nn3c(=O)c2c1 | 91.8
Cc1nc2ccccn2c1-c1ccnc(=S)[nH]1 | 97.6
CC(C)Cn1c(=S)[nH]c2ccccc21 | 99.2
Oc1ccc(Br)cc1C=NCc1ccccc1 | 97.5
CC1CCN(CCCNC(=O)c2ccc(/C=C3\Oc4ccccc4NC3=O)cc2)CC1 | 70.5*
Cc1ccc(NS(=O)(=O)CC23CCC(CC2=O)C3(C)C)cc1 (configuration not stated) | 99.5
CC(C)N(C(=O)Cn1ncc2c(=O)oc3ccccc3c21)C1CCCCC1 | 103.5
OCCN=c1cc(-c2ccccc2)oc2ccc(Cl)cc12 | 41.3*
COc1ccc(Oc2c(F)c(F)nc(F)c2Cl)cc1 | 99.8
CC(C)(C)c1csc(-c2ccc(-c3cccs3)s2)n1 | 100.0
